Laboratory results published in PubChem BioAssay.
The source made the active and inactive calls.

Tests used:
[1] = E. coli DRC41 culture turbidity changes, primary screen, E. coli filamentation inducer project, strain DRC41, OD650, 48 h (AID 1152);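 further: E. coli MC1000 strain DRC41 lacking acrAB efflux pump and sulA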; conditions: E. coli DRC41 (acrAB sulA), higher = more signal, called active from +8 up or from −8 down
[2] = small-molecule binders of probe aLefty1, primary screen, biochemical, small-molecule microarray, 635/667 nm fluorescence (AID 1153); conditions: higher = more signal;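 further: score merges spot fluorescence with signal-to-noise ratio from the scanned slide images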
[3] = PSAC antagonists in infected red cells, primary screen, cell-based, P. falciparum Indochina, OD700, 1 h (AID 1154); conditions: P. falciparum Indochina infected RBC osmotic lysis, higher = more signal, called active from +8 up or from −8 down
[4] = PSAC antagonists in infected red cells, primary screen, cell-based, P. falciparum Indochina, OD700, 2 h (AID 1155);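 further: lysis reports solute entry through the parasite surface anion channel PSAC; channel blockers reduce lysis of infected cells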; conditions: P. falciparum Indochina infected erythrocytes, osmotic lysis OD700; higher = more signal, called active from +8 up or from −8 down
[5] = osmotic lysis modulators in infected erythrocytes, primary screen, PSAC antagonist project, cell-based, P. falciparum Indochina, OD700, 3 h (AID 1156); conditions: higher = more signal, called active from +8 up or from −8 down
[6] = PSAC antagonists in infected red cells, primary screen, cell-based, P. falciparum Indochina, OD700, 18 h (AID 1157); conditions: P. falciparum Indochina infected erythrocytes, osmotic lysis OD700, 18 h; higher = more signal, called active from +8 up or from −8 down
[7] = modulators of S6 phosphorylation in cells, primary screen, cell-based, A549, cytoblot, luminescence, serum-stimulated (AID 1158); conditions: A549 phospho-S6 cytoblot, 5 h, higher = more signal;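 further: serum-stimulated A549 lung adenocarcinoma cells; signal is phosphorylated S6 detected by cytoblot immunostaining with HRP secondary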
[8] = biological target: NADPH oxidase 2 (Homo sapiens) (UniProt P04839); experiment: NOX2-dependent H2O2 signal modulators, primary screen, NOX inhibitor project, cell-based, HEK293-NOX2, PMA-stimulated, Amplex Red fluorescence (AID 1159); conditions: 45 min, higher = more signal, called active from +8 up or from −8 down; further: test concentration not given here
[9] = biological target: NADPH oxidase 4 (Homo sapiens) (UniProt Q9NPH5); experiment: NOX4-dependent H2O2 signal modulators, primary screen, NOX inhibitor project, cell-based, HEK293-NOX4, tetracycline-induced, Amplex Red fluorescence (AID 1160); conditions: 45 min, higher = more signal, called active from +8 up or from −8 down
[10] = biological target: NADPH oxidase 5 (Homo sapiens) (UniProt Q96PH1); experiment: NOX5-dependent H2O2 signal modulators, primary screen, NOX inhibitor project, cell-based, HEK293-NOX5, Amplex Red fluorescence (AID 1161); conditions: HEK293-NOX5, ionomycin, 45 min, higher = more signal
[11] = A549 cell viability effects, profiling panel, calcein-AM fluorescence, 48 h, basal (AID 1162); conditions: higher = more signal; further: test concentration not given here
[12] = adipocyte viability effects, profiling panel, cell-based, 3T3-L1 adipocytes, calcein-AM fluorescence, 48 h, basal (AID 1163); conditions: 3T3-L1 adipocytes viability, higher = more signal; further: test concentration not given here
[13] = HepG2 cell viability effects, profiling panel, calcein-AM fluorescence, 48 h, basal (AID 1164); conditions: higher = more signal; further: test concentration not given here
[14] = MM1S cell viability effects, profiling panel, calcein-AM fluorescence, 48 h, basal (AID 1165); conditions: higher = more signal;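 further: viability of MM1S multiple myeloma cells under basal unstimulated conditions; test concentration not given here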
[15] = basal RPMI8226 viability, no added stimulus, profiling panel, cell-based, calcein-AM fluorescence, 48 h, PK04 Diversity Set (AID 1166); conditions: RPMI8226 myeloma viability, higher = more signal;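 further: cells grown under basal conditions without added stimulus; test concentration not given here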
[16] = basal HepG2 mitochondrial membrane potential changes, profiling panel, cell-based, JC-1 fluorescence, 24 h, 100 nL compound (AID 1167); conditions: higher = more signal; further: test concentration not given here
[17] = basal 3T3-L1 adipocyte mitochondrial potential changes, profiling panel, cell-based, JC-1 fluorescence, 3T3-L1 adipocytes, 24 h, 100 nL compound (AID 1168); conditions: JC-1 mitochondrial fluorescence, higher = more signal, called active from +8 up or from −8 down; further: test concentration not given here
[18] = basal RPMI8226 mitochondrial membrane potential changes, profiling panel, cell-based, JC-1 fluorescence, 24 h, 100 nL compound (AID 1169); conditions: RPMI8226 myeloma, JC-1 mitochondrial potential fluorescence, higher = more signal; further: test concentration not given here
[19] = basal MM1S mitochondrial membrane potential changes, profiling panel, cell-based, JC-1 fluorescence, 24 h, 100 nL compound (AID 1170); conditions: higher = more signal; further: test concentration not given here
[20] = A549 lung cancer cell viability effects, profiling panel, resazurin fluorescence, 24 h, PK04 Diversity Set (AID 1171); conditions: higher = more signal, called active from +8 up or from −8 down; further: test concentration not given here

Chain of NADPH oxidase 2 (Homo sapiens) (P04839 whole entry, looked up): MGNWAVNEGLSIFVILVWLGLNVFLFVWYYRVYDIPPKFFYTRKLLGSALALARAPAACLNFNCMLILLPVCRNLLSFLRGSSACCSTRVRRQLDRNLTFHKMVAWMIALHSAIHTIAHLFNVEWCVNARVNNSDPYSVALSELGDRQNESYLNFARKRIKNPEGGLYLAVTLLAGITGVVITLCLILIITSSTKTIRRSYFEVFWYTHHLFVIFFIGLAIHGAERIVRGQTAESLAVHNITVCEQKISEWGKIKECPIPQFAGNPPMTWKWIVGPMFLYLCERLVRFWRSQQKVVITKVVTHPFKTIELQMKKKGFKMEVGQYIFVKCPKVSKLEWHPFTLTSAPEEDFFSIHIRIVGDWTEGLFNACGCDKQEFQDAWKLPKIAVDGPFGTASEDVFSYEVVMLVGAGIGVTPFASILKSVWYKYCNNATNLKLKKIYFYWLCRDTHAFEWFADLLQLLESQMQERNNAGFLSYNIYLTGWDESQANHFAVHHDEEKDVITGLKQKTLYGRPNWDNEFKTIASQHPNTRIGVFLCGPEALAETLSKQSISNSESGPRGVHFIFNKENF
Chain of NADPH oxidase 5 (Homo sapiens) (Q96PH1 whole entry, looked up): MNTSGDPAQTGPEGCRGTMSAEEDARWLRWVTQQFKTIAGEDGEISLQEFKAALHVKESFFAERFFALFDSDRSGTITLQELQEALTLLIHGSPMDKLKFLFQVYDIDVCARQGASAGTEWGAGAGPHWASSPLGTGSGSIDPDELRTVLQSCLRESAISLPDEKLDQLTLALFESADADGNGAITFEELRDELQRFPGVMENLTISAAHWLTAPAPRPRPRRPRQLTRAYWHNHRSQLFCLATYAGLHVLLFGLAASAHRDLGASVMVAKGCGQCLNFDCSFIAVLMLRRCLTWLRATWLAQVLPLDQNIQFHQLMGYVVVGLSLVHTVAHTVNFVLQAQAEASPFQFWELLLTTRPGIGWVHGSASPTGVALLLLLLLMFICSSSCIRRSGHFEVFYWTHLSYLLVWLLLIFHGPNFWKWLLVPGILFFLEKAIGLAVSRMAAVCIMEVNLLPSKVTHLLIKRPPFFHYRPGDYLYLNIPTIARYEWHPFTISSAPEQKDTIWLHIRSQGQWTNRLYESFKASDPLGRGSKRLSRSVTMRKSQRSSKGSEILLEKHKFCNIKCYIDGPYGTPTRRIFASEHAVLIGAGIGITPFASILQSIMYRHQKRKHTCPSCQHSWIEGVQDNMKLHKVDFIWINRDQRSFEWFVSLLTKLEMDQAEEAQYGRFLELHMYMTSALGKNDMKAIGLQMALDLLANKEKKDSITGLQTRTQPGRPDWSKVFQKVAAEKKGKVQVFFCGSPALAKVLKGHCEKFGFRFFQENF
Chain of NADPH oxidase 4 (Homo sapiens) (Q9NPH5 whole entry, looked up): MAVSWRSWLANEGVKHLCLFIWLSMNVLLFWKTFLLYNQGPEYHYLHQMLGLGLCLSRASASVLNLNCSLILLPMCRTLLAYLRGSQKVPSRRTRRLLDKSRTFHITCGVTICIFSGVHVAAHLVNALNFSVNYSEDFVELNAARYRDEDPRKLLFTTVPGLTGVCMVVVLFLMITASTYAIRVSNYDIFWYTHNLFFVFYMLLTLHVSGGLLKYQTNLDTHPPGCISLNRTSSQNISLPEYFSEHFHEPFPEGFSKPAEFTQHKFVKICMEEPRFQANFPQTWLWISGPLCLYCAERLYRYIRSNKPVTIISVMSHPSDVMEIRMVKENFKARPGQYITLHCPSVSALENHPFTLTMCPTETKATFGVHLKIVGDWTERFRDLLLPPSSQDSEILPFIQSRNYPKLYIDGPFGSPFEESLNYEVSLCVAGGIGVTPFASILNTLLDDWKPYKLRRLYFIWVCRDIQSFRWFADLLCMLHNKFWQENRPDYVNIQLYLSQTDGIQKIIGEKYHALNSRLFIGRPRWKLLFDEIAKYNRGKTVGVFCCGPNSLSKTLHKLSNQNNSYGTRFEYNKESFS

SMILES | z-score [1] | composite z-score [2] | z-score [3] | z-score [4] | z-score [5] | z-score [6] | z-score [7] | z-score [8] | z-score [9] | z-score [10] | z-score [11] | z-score [12] | z-score [13] | z-score [14] | z-score [15] | z-score [16] | z-score [17] | z-score [18] | z-score [19] | z-score [20]
O=C1[C@H]2C=C(I)[C@H](C[C@@H]2OCCCCO)[C@@]12CO2 | -0.989 (inactive) | 0.0437 | 1.01 (inactive) | -0.171 (inactive) | 0.282 (inactive) | -0.039 (inactive) | 0.764 | -0.0538 (inactive) | 0.491 (inactive) | -0.584 | -0.292 | -0.393 | -0.66 | -0.739 | -0.954 | -1.71 | -0.431 (inactive) | -1.13 | -0.509 | 0.109 (inactive)
COc1ccc(CCNC(=O)[C@@]2(C)c3ccccc3C(=O)N(c3ccc(C)cn3)[C@H]2c2ccc(CO)cc2)cc1 | -0.246 (inactive) | -0.0378 | 2.01 (inactive) | -0.1 (inactive) | 0.825 (inactive) | 0.156 (inactive) | -0.0316 | -0.911 (inactive) | -0.78 (inactive) | -1.81 | -0.0466 | -0.2 | -0.352 | -0.64 | -0.081 | -0.429 | 1.22 (inactive) | 0.143 | -0.00393 | 0.236 (inactive)
CC(C)[Si](C#CCCCC#N)(O[C@H](c1ccccc1)c1cn(Cc2cccc(Cl)c2)nn1)C(C)C | 1.65 (inactive) | 0.0496 | 0.614 (inactive) | 1.24 (inactive) | -0.187 (inactive) | 1.04 (inactive) | 0.573 | -6.2 (inactive) | 0.194 (inactive) | 0.528 | -1.13 | -0.75 | -0.626 | -0.883 | -4.19 | 6.65 | -0.108 (inactive) | -0.882 | -1.56 | 0.268 (inactive)
CCCNC(=O)[C@@H]1c2ccccc2C(=O)N(Cc2ccccc2OC)[C@H]1c1ccc(CO)cc1 | 0.0817 (inactive) | -0.0011 | 2.32 (inactive) | 0.117 (inactive) | 0.297 (inactive) | 0.0117 (inactive) | -0.439 | 0.802 (inactive) | 0.998 (inactive) | 0.686 | 2.28 | -0.272 | 1.52 | 0.513 | 0.349 | 1.67 | 0.776 (inactive) | 0.182 | -0.565 | -0.0906 (inactive)
COCCCNC(=O)[C@@H]1c2ccccc2C(=O)N(Cc2ccccc2OC)[C@H]1c1ccc(CO)cc1 | 0.876 (inactive) | 0.278 | 1.54 (inactive) | -0.0902 (inactive) | 0.591 (inactive) | -0.631 (inactive) | 2.45 | -1.79 (inactive) | -3.52 (inactive) | -5.09 | -0.0798 | 1.02 | -0.429 | 0.528 | -0.447 | 1.59 | -0.588 (inactive) | -0.171 | -0.391 | 1.71 (inactive)
[N-]=[N+]=Nc1ccccc1C[C@@]1(C(=O)N2CCCCC2)N=C(c2ccc(OCCCO)cc2)O[C@@H]1c1ccccc1N=[N+]=[N-] | 0.0693 (inactive) | 0.926 | 31.8 (active) | 29.5 (active) | 2.52 (inactive) | 3.95 (inactive) | 0.0562 | 0.0863 (inactive) | -0.141 (inactive) | -0.801 | -0.911 | 0.0245 | -1.7 | -3.47 | -4.35 | -1.21 | -0.923 (inactive) | -1.3 | -2.21 | -0.797 (inactive)
NC(=O)N1C(=O)C2C(C1=O)C1C=C(CCCO)C2C(C2CC2)N1Cc1cc2c(cc1Br)OCO2 (stereo not given) | -0.766 (inactive) | 0.19 | 4.92 (inactive) | 0.494 (inactive) | -0.23 (inactive) | 0.357 (inactive) | 0.415 | 0.334 (inactive) | -0.381 (inactive) | -0.344 | -0.318 | 0.505 | -0.0479 | -2.42 | -0.885 | -0.258 | -0.274 (inactive) | 0.21 | -0.237 | -0.604 (inactive)
C=CC[C@]1(C(N)=O)N=C(c2ccc(OCCCO)cc2)O[C@H]1c1ccccc1 | -0.0378 (inactive) | -0.0057 | 6.38 (inactive) | 1.44 (inactive) | 0.99 (inactive) | 0.765 (inactive) | -0.039 | 0.737 (inactive) | 0.676 (inactive) | 0.145 | 0.354 | 0.464 | -0.717 | -0.519 | -0.111 | -0.579 | -1.09 (inactive) | -0.414 | 0.13 | -0.0187 (inactive)
CN1C(=O)C2C=CC(C(O)c3c(F)cccc3Cl)N(NC(=O)OC(C)(C)C)C2C1=O (stereo not given) | -0.963 (inactive) | 0.343 | -0.332 (inactive) | 0.119 (inactive) | -0.46 (inactive) | 0.58 (inactive) | -1.11 | -1.06 (inactive) | -0.495 (inactive) | -1.03 | -0.646 | -0.204 | -0.482 | -0.208 | -1.64 | -1.25 | -0.555 (inactive) | -0.715 | 0.925 | 0.143 (inactive)
